Bioassay records deposited in PubChem BioAssay by National Center for Advancing Translational Sciences (NCATS).
CCT chaperon mod – High-Throughput Screening for Modulators of Cytosolic Chaperonin Activity; purified chaperonin ATPase assay, HTRF ADP detection, 30 min; activity change, % (no concentration beside the values), hits read low; 360,000 compounds, 0.3% hits; in the data active means activity change below about -30%; further: on the % scale 0 is the no-effect control and ±100 the full control effect
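First, chaperonin was dispensed at 40 nM or 20 nM final depending on batch activity. Next, compounds were pinned at 76 uM and ATP added at 10 uM. After 30 min at 37 °C, ADP detection reagents ran 30 min at ambient temperature.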
GLP-1R agonist – qHTS of GLP-1 Receptor Agonists. Glucagon-like peptide 1 receptor (Homo sapiens), P43220. HEK293 GLP-1R CRE-luciferase, luminescence, 4-6 h; cells express a hypersensitive GLP-1R form. Potency, µM (top dose mostly 45.6 µM), without a hit: top-dose activation, usual class: activators. 380,000 compounds, 0.007% hits; further: potency means the concentration at half of the fitted maximal effect; % of control where 0% means no effect
Target sequence (P43220 whole entry, looked up): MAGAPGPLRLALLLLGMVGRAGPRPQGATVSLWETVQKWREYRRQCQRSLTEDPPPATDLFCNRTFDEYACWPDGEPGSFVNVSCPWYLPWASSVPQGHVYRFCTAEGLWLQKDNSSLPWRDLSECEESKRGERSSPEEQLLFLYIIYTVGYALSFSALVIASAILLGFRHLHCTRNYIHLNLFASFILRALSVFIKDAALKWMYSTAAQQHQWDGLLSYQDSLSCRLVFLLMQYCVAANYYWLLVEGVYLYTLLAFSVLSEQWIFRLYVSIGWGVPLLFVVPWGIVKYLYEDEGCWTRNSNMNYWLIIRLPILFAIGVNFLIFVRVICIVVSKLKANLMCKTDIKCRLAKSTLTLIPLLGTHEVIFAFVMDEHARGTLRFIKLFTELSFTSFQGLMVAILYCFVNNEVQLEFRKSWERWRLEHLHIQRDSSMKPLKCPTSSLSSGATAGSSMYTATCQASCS
MmCpn inh – Inhibitors of TCP-1 ring complex (TRiC) of Methanococcus maripaludis (MmCpn): qHTS; Potency, µM (titrated, usually from 76.9 µM), without a hit: at the highest dose activity, negative = inhibition, usual class: inhibitors; AID 504842, 2011; Chaperonin Mm-Cpn (Methanococcus maripaludis); purified Mm-Cpn ATPase, ADP Transcreener TR-FRET; 330,000 compounds, 0.031% hits; further: potency means the concentration at half of the fitted maximal effect; on the % scale 0 is the no-effect control and ±100 the full control effect; nearly all actives have a fitted effect of over 80% in size
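25 nM Mm-CPN + cpd, 10 min 37°C; + 10 uM ATP, 30 min 37°C; buffer 30 mM Tris pH 7.4, 100 mM KCl, 5 mM MgCl2, 1 mM DTT; Transcreener ADP HTRF detection 30 min RT.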
GLP1R cytotox – qHTS of GLP-1 Receptor Inverse Agonists: Cytotox Screen; HEK293 cAMP-luciferase reporter cells, luminescence, 24 h; 410,000 compounds, 0.13% hits; AID 624418, 2012; Potency, µM (series often up to 38.3 µM), without a hit: at the highest dose activity change, negative = inhibition, usual class: inhibitors;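 further: loss of luciferase light is scored as toxicity; potency means the concentration at half of the fitted maximal effect; on the % scale 0 is the no-effect control and ±100 the full control effect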
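Cells in DMEM/10% Nu serum/1% pen-strep, 1536-well format. Pre-incubated 12 h, dosed with 23 nL compound, incubated a further 24 h. Luciferase detection, 12 min at room temp, luminescence.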
uPA surface inh – qHTS for Inhibitors of Cell Surface uPA Generation; cell surface uPA generation assay, qHTS; Potency, µM (highest dose often 38.3 µM), inactives show at the top dose activity change, negative = inhibition, hits mostly inhibitors; 330,000 compounds, 0.31% hits; AID 540303, 2011; active means well fitted inhibition curve with a large enough effect; inconclusive means small, poorly fitted or top-dose-only effect; inactive means no such curve, though single readings can be large or run the other way; tested in mouse RAW 264.7 cells; further: potency means the concentration at half of the fitted maximal effect; on the % scale 0 is the no-effect control and ±100 the full control effect; nearly all actives have a fitted effect of over 55% in size
GLP-1R inv ag – qHTS of GLP-1 Receptor Inverse Agonists (Inhibition Mode). HEK293 GLP-1R CRE-luciferase, luminescence, 24 h; GLP-1R form is constitutively active. Potency, µM (doses to about 38.3 µM), for inactives: at the top dose activity change, negative = inhibition, most hits filed as inhibitors. 410,000 compounds, 1.6% hits. AID 624417, 2012; further: potency means the concentration at half of the fitted maximal effect; on the % scale 0 is the no-effect control and ±100 the full control effect; nearly all actives have a fitted effect of over 55% in size
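Assay principle: reduced luminescence from a cAMP-responsive reporter in HEK293 cells co-expressing a constitutively active GLP-1R. Conditions: 24 hr compound incubation, 37 deg C, 5% CO2.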
Starred values were filed as active, the others as inactive; [ ] = another dose, or the depositor's remark. Compounds with a hit are over-represented: about 2.2% of the library has one in this group of screens. Unless noted, the call rests on the fitted dose curve; in most records, active means well fitted curve in the direction sought with a large enough effect; inconclusive means small, poorly fitted or top-dose-only effect, or another doubt; inactive means no such curve, though single readings can be large; an effect the other way counts as inactive or inconclusive.

`CCc1sc2nc(SCC(=O)Nc3cc(C)on3)n(-c3cccc(OC)c3)c(=O)c2c1C` gave CCT chaperon mod -36.1*, GLP-1R agonist 9.2%, MmCpn inh -3.1%, GLP1R cytotox -9.3%, uPA surface inh -3.2% and GLP-1R inv ag 0.0%.
Cc1nc(-c2cccc(NC(=O)Nc3ccc([N+](=O)[O-])cc3)c2)no1 was read as GLP-1R agonist -7.9%, GLP1R cytotox inconclusive and GLP-1R inv ag 3.55µM*.
CCOc1ccccc1N(C)C(=O)Cn1nc(Cc2ccncc2)c2ccccc2c1=O was read as GLP1R cytotox 3.9% and GLP-1R inv ag -6.2%.
For CC1CCN(S(=O)(=O)c2ccc3c(ccc(=O)n3CC(=O)Nc3cccc(F)c3)c2)CC1 the results were GLP-1R agonist -6.8%, GLP1R cytotox -11.8% and GLP-1R inv ag 8.1%.
`COCc1c(C(=O)N2CCN(Cc3ccc(C#N)cc3)CC2)oc2ccccc12` gave CCT chaperon mod -1.7, GLP-1R agonist 19.7%, MmCpn inh -0.6%, GLP1R cytotox -3.6%, uPA surface inh -5.1% and GLP-1R inv ag -29.0%.
Cc1ccc(C(=O)NNC(=O)c2cccc(S(=O)(=O)N3CCN(c4ccccc4)CC3)c2)cc1 was read as CCT chaperon mod -48.0*, GLP-1R agonist -6.5%, MmCpn inh -1.0%, GLP1R cytotox 12.5%, uPA surface inh 0.6% and GLP-1R inv ag 10.4%.
COc1ccc(NC(=O)Nc2c[nH]c(=O)[nH]c2=O)c(OC)c1 was read as GLP1R cytotox 2.1% and GLP-1R inv ag -4.6%.
`Cc1cccc(C)c1NC(=O)c1ccc(-c2ccc(Cl)cc2Cl)o1` gave CCT chaperon mod 0.6, GLP-1R agonist -7.5%, MmCpn inh 1.4%, GLP1R cytotox -2.1%, uPA surface inh 5.1% and GLP-1R inv ag 1.58µM*.
`CN(C)CCOC1=Cc2ccccc2Sc2ccc(Cl)cc21` gave GLP-1R agonist 19.7%.
Cc1c(C(=O)NNc2c(Cl)cccc2Cl)n(C)oc1=O was read as CCT chaperon mod -0.6, GLP-1R agonist -6.4%, MmCpn inh 0.4%, GLP1R cytotox -19.3%, uPA surface inh 5.3% and GLP-1R inv ag 3.55µM*.
CC(=O)N1c2ccc(S(=O)(=O)Nc3ccc(Cl)cc3C)cc2CC1C (stereo not drawn) was read as GLP1R cytotox 1.8% and GLP-1R inv ag inconclusive.
Screening CCCCCNC(=O)C(CCc1ccccc1)n1c(=O)c(-c2cc3ccccc3[nH]2)nc2ccccc21 (stereo not drawn) returned GLP1R cytotox 388.4% and GLP-1R inv ag 3.55µM*.
Screening CC(C)CNC1=C(C(=S)Nc2ccccc2)C(=O)CC(C)(C)C1 returned CCT chaperon mod -1.9, GLP-1R agonist 18.3%, MmCpn inh -14.7%, GLP1R cytotox 56.1%, uPA surface inh 8.8% and GLP-1R inv ag 3.98µM*.
`CCc1ccc(NC(=O)Cn2c(=O)n(CCCCC(=O)NCCc3ccc(Cl)cc3)c(=O)c3ccccc32)cc1` gave GLP-1R agonist 1.6%, GLP1R cytotox 2.4% and GLP-1R inv ag 10.2%.
`COc1cc(/C=N/Nc2nncn2N)ccc1OCc1c(C)no[n+]1[O-]` gave CCT chaperon mod -0.8, GLP-1R agonist -4.2%, MmCpn inh -1.7%, GLP1R cytotox inconclusive, uPA surface inh 11.2µM* and GLP-1R inv ag 0.6%.
NNC(=O)CNC(c1ccccc1)c1cc(Br)ccc1NC(=O)c1cccc(Cl)c1 (stereo not drawn) was read as CCT chaperon mod -0.9, GLP-1R agonist -6.4%, MmCpn inh -5.3%, GLP1R cytotox -3.9%, uPA surface inh -2.2% and GLP-1R inv ag inconclusive.
`CC1(c2ccc(OC(F)F)cc2)NC(=O)N(CC(=O)Nc2ccc(OC(F)F)cc2)C1=O` (stereo not drawn) gave CCT chaperon mod 0.0, GLP-1R agonist 1.5%, MmCpn inh 1.3%, GLP1R cytotox 5.3%, uPA surface inh 2.9% and GLP-1R inv ag 10µM*.
Screening COc1ccc(-c2c(-c3ccccc3OC)sc3ccccc23)cc1C=O returned CCT chaperon mod -3.8, GLP-1R agonist -1.1%, MmCpn inh inconclusive, GLP1R cytotox -32.6%, uPA surface inh 1.5% and GLP-1R inv ag inconclusive.
`COC(=O)c1cc2sc(Cl)cc2n1Cc1nc(-c2ccccc2F)oc1C` gave GLP1R cytotox 6.2% and GLP-1R inv ag 3.9%.
Screening Cc1ccnc(OC(C(=O)O)C(OCc2ccccc2)(c2ccccc2)c2ccc(C(F)(F)F)cc2)n1 (stereo not drawn) returned CCT chaperon mod 0.8, GLP-1R agonist -2.3%, MmCpn inh 2.5%, GLP1R cytotox 15.5%, uPA surface inh 0.7% and GLP-1R inv ag 10µM*.
For Cc1cc(NC2CCCCC2)nc(NCc2ccccc2)n1 the results were CCT chaperon mod -1.4, GLP-1R agonist 11.0%, MmCpn inh -0.9%, GLP1R cytotox inconclusive, uPA surface inh inconclusive and GLP-1R inv ag 10µM*.
For CCOC(=O)c1[nH]c(C)c(C(=O)Nc2ccc(C)cc2C)c1C the results were CCT chaperon mod -0.4, GLP-1R agonist 1.8%, MmCpn inh 1.4%, GLP1R cytotox -27.2%, uPA surface inh 2.51µM* and GLP-1R inv ag inconclusive.
C/C(=N\N=C(N)N)c1ccc(Cl)c(Cl)c1 was read as CCT chaperon mod 1.6, GLP-1R agonist -2.2%, MmCpn inh 0.7%, GLP1R cytotox inconclusive, uPA surface inh 0.3% and GLP-1R inv ag 8.91µM*.
Screening Oc1ccccc1N1CCN(c2ncnc3scc(-c4ccccc4)c23)CC1 returned CCT chaperon mod 2.6, GLP-1R agonist 14.1%, MmCpn inh -1.0%, GLP1R cytotox -26.2%, uPA surface inh 8.4% and GLP-1R inv ag 11.2µM*.
`COc1ccc(N2CCN(S(=O)(=O)c3ccc4c(c3)CCCN4C(C)=O)CC2)cc1` gave GLP1R cytotox 1.0% and GLP-1R inv ag 18.9%.
Screening COC(=O)c1cn(C(=O)c2ccc(C)cc2C)c2ccccc12 returned CCT chaperon mod 0.7, GLP-1R agonist -0.4%, MmCpn inh 3.2%, GLP1R cytotox -11.8%, uPA surface inh -13.1% and GLP-1R inv ag 5.01µM*.
`CCN1C(=O)/C(=C\N(C)C)S/C1=N\S(=O)(=O)c1ccc(C)cc1` gave CCT chaperon mod -45.2*, GLP-1R agonist 0.7%, MmCpn inh 0.6%, GLP1R cytotox 14.5%, uPA surface inh 5.9% and GLP-1R inv ag 12.7%.
